Results from PubChem BioAssay (NCI).
Compounds without any hit were thinned out: in the full panel of roughly 83,000, 20% have a hit.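 Activity criterion: percent growth below 10, measured after cells in 96-well plates were exposed to a single compound concentration for 48 hours.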 Unmarked numbers belong to inactive results. Activity calls are given as the source filed them.

How the values were obtained:
Test in all cases: NCI-60 one-dose screen, 48 h (100 = growth as untreated, 0 = no growth, -100 = all killed)
Settings in all cases: 10 µM unless noted
[1] = tested on: NCI/ADR-RES ovarian
[2] = tested on: T-47D breast
[3] = tested on: BT-549 breast
[4] = tested on: MDA-MB-435 melanoma
[5] = tested on: SW-620 colon
[6] = tested on: MCF7 breast
[7] = tested on: HCT-116 colon
[8] = tested on: HCC-2998 colon
[9] = tested on: KM12 colon

SMILES	growth [1]	growth [2]	growth [3]	growth [4]	growth [5]	growth [6]	growth [7]	growth [8]	growth [9]
NC(=Nc1ccccc1)N[N+](=O)[O-]	101%	97%	88.5%	118%	97.8%	100%	101%	98.8%	106%
CC(C)(NC(=O)O[C@@H]1CN2CCC1CC2)c1csc(-c2ccc(F)cc2)n1	96.8%	88.3%	101%	99.1%	99.2%	90.3%	95.5%	102%	101%
N#CC1C(C#N)C2CCC1C1C2N1c1ccccc1 (configuration not stated)	111%	108%	98.1%	107%	100%	101%	95.1%	102%	102%
c1cnc2[nH]cc(-c3csc(-c4cn(CCCCN5CCOCC5)c5ccccc45)n3)c2c1	69.4%	36.1%	79.6%	24.4%	18.1%	25.1%	40.3%	56.9%	24.1%
CC1(C)N=C(N)N=C(N)N1c1ccc(OCCCNC(=O)Nc2ccc(S(=O)(=O)F)cc2)c(Cl)c1	115%	52.4%	60.9%	31.5%	20.6%	18.4%	14.8%	15.3%	22%
C[S+]1C=Cc2ccccc2C1c1ccc(Cl)cc1 (configuration not stated)	101%	89.9%	85.6%	75%	112%	84.5%	81.6%	103%	1.91% (active)
COc1cc(C=C2c3ccccc3C(=O)c3ccccc32)ccc1OCCCCOc1cc2c(cc1OC)C(=O)N1CCCC1C=N2 (configuration not stated)	6.1% (active)	-30% (active)	-40.2% (active)	-57.6% (active)	-84.4% (active)	-77.1% (active)	-85.3% (active)	-94.4% (active)	-85.7% (active)
Nc1ncnc2n[nH]nc12	67.7%	4.78% (active)	89.8%	75.1%	61.5%	63.2%	65.1%	68.7%	70.4%
Cc1ccc(N2COOC3(OOC2)C2CC4CC(C2)CC3C4)cc1	95.6%	82.7%	95.7%	93.2%	108%	77.6%	89%	107%	90.6%
Nc1nc([Se])c2ncn(C3OC(CO)C(O)C3O)c2n1 (configuration not stated)	41.5%	93.5%	69.7%	74.3%	82.1%	42.9%	28.1%	88.7%	82.5%
COC(=O)[C@@]1(O)C[C@H]2O[C@]1(C)n1c3ccccc3c3c4c(c5c6ccccc6n2c5c31)C(=O)NC4	-40.2% (active)	-37.4% (active)	-73.9% (active)	-90.2% (active)	-19.7% (active)	-40.7% (active)	-4.08% (active)	-53.4% (active)	-13.9% (active)
O=C1C(N2CC2)=C(N2CC2)C(=O)C(N2CC2)=C1N1CC1	-27.7% (active)	30.5%	-34.2% (active)	-74.7% (active)	0.521% (active)	-46.1% (active)	-79.2% (active)	-94.9% (active)	-58.6% (active)
CC(=O)O[C@H](C[C@H](C(C)C)N(C)C(=O)[C@@H](NC(=O)[C@H]1CCCCN1C)C(C)(C)C)c1nc(C(=O)N[C@@H](Cc2ccccc2)C[C@H](C)C(=O)O)cs1	12.3%	45.6%	-23.6% (active)	-47% (active)	24.5%	16.4%	0.775% (active)	8.37% (active)	6.93% (active)
COC(=O)[C@H](Cc1c[nH]c2ccccc12)NC(=O)[C@@H](OC)[C@@H]1Cc2cc3cc(OC4CC(OC5CC(O)C(O)C(C)O5)C(O)C(C)O4)c(C)c(O)c3c(O)c2C(=O)[C@H]1OC1CC(OC2CC(OC3CC(C)(O)C(O)C(C)O3)C(O)C(C)O2)C(O)C(C)O1 (some centres not stated)	76.7%	8.07% (active)	-53.4% (active)	-71.9% (active)	6.98% (active)	5.98% (active)	3.71% (active)	-46.8% (active)	0.363% (active)
O=[N+]([O-])CC(c1ccccc1Cl)c1c(-c2ccccc2)[nH]c2ccccc12 (configuration not stated)	25.5%	22.1%	37.3%	-9.48% (active)	25.2%	21.8%	20.3%	71.3%	26.8%
O=C(O)C(Cl)(Cl)C(F)(F)F	102%	106%	96.9%	97.7%	94.7%	99.6%	105%	99.9%	102%
C[C@@H]1C[C@@]2(C)[C@@H](CC[C@@H]3[C@@H]2CC[C@]2(C)C(=O)CC[C@@H]32)CC1=O	102%	98.9%	112%	90%	99.7%	99.9%	69.3%	109%	115%
Clc1cccc(NCOOC2(OOCNc3cccc(Cl)c3)CCCCC2)c1	36.8%	62%	78%	78.7%	98.8%	65.3%	61.2%	95.4%	51.4%
CCOC(=O)[C@@H](C)C[C@H](Cc1ccccc1)NC(=O)c1csc([C@@H](C[C@H](C(C)C)N(C)C(=O)CNC(=O)[C@H]2CCCCN2C)OC(C)=O)n1	74.7%	47.5%	30.9%	-63.8% (active)	24.5%	17.9%	3.7% (active)	8.98% (active)	12%
O=C1C(=Cc2cn(Cc3ccccc3)c3ccccc23)C(=O)N(Cc2ccccc2)C(=O)N1Cc1ccccc1	106%	51.7%	118%	108%	101%	80.3%	76.2%	97.4%	101%
NC(=S)c1cn(C2OC(CO)C(O)C2O)c2ncnc(N)c12 (configuration not stated)	-25.8% (active)	-16.9% (active)	-43.1% (active)	-40.5% (active)	-27.6% (active)	2.36% (active)	-16.3% (active)	-44.8% (active)	-14.9% (active)
CC(=O)ONc1ccc([N+](=O)[O-])c(C(F)(F)F)c1	101%	77.1%	92.9%	105%	102%	93.6%	100%	108%	101%
CC(=O)[O][Hg][O]C(C)=O	108%	52.9%	103%	85.7%	85.6%	55.9%	95.7%	120%	87.5%
CC1CN1CCCCN1CC1C (configuration not stated)	108%	101%	103%	111%	105%	93.8%	95.7%	94.2%	104%
Nc1cc2nc3ccccc3nc2cc1N	94.8%	52.7%	94%	109%	98%	23.5%	74.9%	96.8%	91.6%
CCNc1nc(Cl)nc(NCC)n1	101%	91%	108%	94.8%	101%	98.7%	88.1%	104%	106%
c1cc2c(c3c1CCNC3)OCO2	101%	90.4%	97.4%	106%	112%	92.7%	99%	102%	106%
NC(=O)c1c(Br)n(C2OC(CO)C(O)C2O)c2ncnc(N)c12 (configuration not stated)	8.09% (active)	-14.7% (active)	-16.1% (active)	1.13% (active)	1.1% (active)	-18.6% (active)	3.73% (active)	18.4%	-8.13% (active)
